Screening results from PubChem BioAssay.
Rab9 prom act: Rab9 promoter activation; Huh7 Rab9 promoter-luciferase reporter, luminescence, 24 h; Potency, µM (titrated, usually from 9.22 µM), actives largely listed as activators; 320,000 tested, 2.8% active; further: nearly all actives have a fitted effect of over 60% in size
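Using Huh7 cells stably transfected with Rab9 promoter–luciferase, compounds were incubated 24 h at 37 °C, 5% CO2; luciferase luminescence was read 10 min after reagent addition.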
FLuc counter: inhibits or activates purified firefly luciferase, miR-21 counter-screen | purified FLuc, Km substrates, luminescence inhibition | Potency, µM (highest dose often 57.5 µM), actives largely listed as inhibitors | 360,000 tested, 6.9% active | AID 588342; further: nearly all actives have a fitted effect of over 55% in size
Target sequence (P08659 whole entry, looked up): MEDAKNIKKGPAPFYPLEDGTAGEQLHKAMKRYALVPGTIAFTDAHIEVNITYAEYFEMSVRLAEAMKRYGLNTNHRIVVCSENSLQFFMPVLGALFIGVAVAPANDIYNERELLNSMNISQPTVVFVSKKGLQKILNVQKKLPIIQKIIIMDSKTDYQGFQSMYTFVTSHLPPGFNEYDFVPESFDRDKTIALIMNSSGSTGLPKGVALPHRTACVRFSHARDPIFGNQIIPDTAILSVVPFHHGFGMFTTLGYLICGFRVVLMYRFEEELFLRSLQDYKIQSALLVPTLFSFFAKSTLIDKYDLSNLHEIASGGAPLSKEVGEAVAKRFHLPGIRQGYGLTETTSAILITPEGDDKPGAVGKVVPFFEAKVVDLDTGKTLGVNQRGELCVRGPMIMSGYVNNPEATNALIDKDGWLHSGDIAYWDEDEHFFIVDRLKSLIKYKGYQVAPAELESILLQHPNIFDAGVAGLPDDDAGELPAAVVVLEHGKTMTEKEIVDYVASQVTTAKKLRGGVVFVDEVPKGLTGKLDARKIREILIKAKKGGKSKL
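Purified P. pyralis luciferase (10nM final) with 10uM D-luciferin and 10uM ATP (Km levels) in 50mM Tris acetate pH 7.5, 10mM Mg acetate, 0.01% Tween-20, 0.05% BSA; qHTS 6-point titration, ~60 µM downward; luminescence read.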
ELG1 genotoxic: induces genotoxicity in HEK293T cells with luciferase-tagged ELG1 | HEK293T ELG1-luciferase reporter, luminescence, 16 h | Potency, µM (highest dose often 46 µM), hits mostly activators | 330,000 tested, 1.3% active; further: nearly all actives have a fitted effect of over 60% in size
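Screening used a luciferase reporter fused to human ELG1 in HEK293T cells. Luminescence was read on a CCD plate imager after 16 hr exposure and 30 min ONE-Glo incubation.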
SMN2 splice up: enhancers of SMN2 splice variant expression. HEK293 SMN2-luciferase splicing reporter, luminescence, 30-36 h. Potency, µM (top dose mostly 46.1 µM), actives largely listed as activators. 210,000 tested, 2.8% active; further: nearly all actives have a fitted effect of over 55% in size
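qHTS luciferase splicing reporter: luminescence rises when SMN2 exon 7 is included in transfected HEK293 cells. Compound exposure lasted 30-36 h at 37C, with 4.5 mM final sodium butyrate as control, followed by a ONE-Glo read.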
ELG1 DNA repair: ELG1-dependent DNA repair inhibition; HEK293T ELG1-luciferase reporter, luminescence, 16 h; DNA damage induced by 5-fluorouridine; Potency, µM (doses to about 46.1 µM), hits mostly inhibitors; 330,000 tested, 2.3% active; AID 504467; further: nearly all actives have a fitted effect of over 55% in size
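DMSO vehicle served as the neutral condition. Each well held 2,000 cells given 5-fluorouridine plus compound; after 16 hr at 37 °C/5% CO2, ONE-Glo was added and luciferase measured 30 min later.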
NPC1 prom act: NPC1 promoter activation | Huh7 NPC1 promoter luciferase reporter, 24 h | Potency, µM (top dose mostly 9.22 µM), actives largely listed as activators | 320,000 tested, 2.4% active; further: nearly all actives have a fitted effect of over 60% in size
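Quantitative HTS used a cell-based reporter: Huh7 cells stably bearing the NPC1 promoter upstream of luciferase were treated with compounds for 24 h, and promoter activation was read as luminescence.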
A number is an active result; 0 = inactive; ? = inconclusive; - = no result shown; [ ] = dose if it differs, or a comment. In the library only some 9.3% were active in any assay of this set; here they are far more common. The call rests on the fitted dose curve; in most records, active means well fitted curve in the direction sought with a large enough effect; inconclusive means small, poorly fitted or top-dose-only effect, or another doubt; inactive means no such curve, though single readings can be large; an effect the other way counts as inactive or inconclusive.

SMILES | Rab9 prom act | FLuc counter | ELG1 genotoxic | SMN2 splice up | ELG1 DNA repair | NPC1 prom act
O=C(NN=C(Cc1ccccc1)Cc1ccccc1)c1ccccc1O | 0 | 12µM | 0 | 0 | ? | 0
Cc1ccc(-c2csc(Cc3nc(-c4cc5ccccc5oc4=O)cs3)n2)cc1 | 0 | 0 | 0 | 0 | 0 | 0
CCN1CCc2nc3sc(C(=O)c4ccc(F)cc4)c(N)c3cc2C1 | - | 0 | - | - | - | -
O=C1OC(c2ccccc2)=C/C1=C/N1CCOCC1 | ? | ? | ? | ? | ? | 0
COc1ccccc1-c1c(C(F)(F)F)oc2c(CN(C)C)c(O)ccc2c1=O | 0 | 0 | 0 | - | 0 | 0
N#Cc1c(SCC(=O)Nc2nc3ccc(Br)cc3s2)sc2c(O)cc(=O)[nH]c12 | 0 | ? | 0 | - | 0 | 0
COC(=O)c1c(C)[nH]c(C=O)c1-c1ccccc1 | ? | 13µM | ? | - | ? | 0
O=C(c1cccs1)N1CCOCC1 | 0 | 0 | 0 | 0 | 0 | 0
COC(=O)c1ccc(COc2ccc(/C=N/Nc3cccc(C(=O)O)c3)cc2)cc1 | 0.4µM | 2.7µM | ? | - | ? | 0.71µM
CSc1ccccc1NC(=O)COc1ccc(Cl)cc1 | 0 | ? | 0 | 0 | ? | 0
C=Cc1ccc(Cn2c(=O)cc(C)c3c(C)nn(-c4ccccc4)c32)cc1 | - | 0 | - | - | - | -
Cc1cc(C)n2nc(-c3cccnc3)nc2n1 | 0 | 0 | 0 | 0 | 0 | 0
CCN(CC)CCSc1c(C(C)C)cnc2c1c(=O)n(C)c(=O)n2C | - | 0 | - | - | - | -
c1ccc(-c2cnnc(N3CCCCC3)n2)cc1 | 1.4µM | 11µM | ? | 0 | ? | 2.5µM
CC(C)(C)NC(=O)c1cccc(NC(=O)CSc2ccc(Cl)cc2)c1 | 0 | 11µM | 0 | 0 | ? | 0
CCOC(=O)c1c(NC(=O)c2cccs2)sc2c1CCN(C(=O)OCC)C2 | 0 | 0 | 0 | ? | ? | 0
O=C(Nc1ccc(CN2CCOCC2)cc1)c1cc2ccccn2n1 | 0.45µM | 1.2µM | ? | ? | ? | 0.32µM
CC(C)(C)c1ccc(OC(=O)c2ccc3nsnc3c2)cc1 | 0 | 7.6µM | 0 | 0 | 0 | 0
Clc1ccc(-c2c[nH]c3ccccc23)nn1 | 0 | ? | 0 | 0 | 0 | 0
Nc1c(C(=O)Nc2ccccc2)sc2ncc([N+](=O)[O-])cc12 | ? | 0 | 0 | - | ? | ?
Cn1nccc1C(=O)N/N=C/c1c(O)ccc2ccccc12 | 0 | ? | ? | - | ? | 0
Cc1cccc(NC(=O)c2ccccn2)c1C | 3.5µM | ? | 0 | 0 | ? | ?
NC(=O)OC[C@H](O)COc1ccc(Cl)cc1 | - | - | - | 0 | - | -
O=C(CCc1ccccc1)Nc1ccc2c(c1)OCCO2 | 1.8µM | 6µM | ? | 13µM | ? | 3.2µM
NC(=O)CSc1ncnc2c1oc1ccccc12 | 0 | 0 | 0 | 0 | 0 | 0
SMILES | Rab9 prom act | FLuc counter | ELG1 genotoxic | SMN2 splice up | ELG1 DNA repair | NPC1 prom act
COCCNC(=O)Cn1ncc2c(C)n(Cc3ccc(C)cc3)c(C)c2c1=O | - | 0 | - | 0 | - | -
O=C1C=CC2=C3c4cc(O)c(O)cc4C[C@]3(O)COC2=C1 | - | - | - | 0 | - | -
Cc1cc(NC(=O)NCc2ccccc2)c(=O)n(Cc2ccccc2F)c1 | 0 | 5.4µM | 0 | - | ? | 0
CC(C)Oc1ccc(C(=O)Nc2nnc(SCC(=O)N3CCOCC3)s2)cc1 | 0.4µM | 0.06µM | ? | 1.4µM | ? | ?
COc1cc(/C=N/N2C(=O)c3ccccc3C2=O)ccc1O | 0 | 12µM | 0 | 0 | 0 | 0
Cc1cc(Cl)cc(C)c1OCC(=O)NC1CCCCCC1 | - | - | 0 | - | 0 | -
CCn1c(SCC(=O)Nc2nc3ccccc3s2)nnc1-c1ccc(Br)cc1 | 0 | 0 | 0 | 0 | 0 | 0
COc1ccc(/C(N)=N/OC(=O)Cc2ccc(C)cc2)cc1 | 0 | ? | 0 | 0 | ? | 0
O=C(OCc1cccc(F)c1)c1ccc2c(c1)-c1ccccc1C2=O | 0 | 0 | 0 | 0 | ? | 0
Cc1ccc(-n2cc(CNCCc3ncc(C)[nH]3)c(-c3ccc(F)cc3)n2)cc1 | 0 | 27µM | 0 | 0 | 0 | 0
CCCCNC(=O)COC(=O)c1c2c(nc3ccccc13)CCC2 | 0 | 0 | 0 | - | ? | 0
CSc1n[nH]c(NCc2ccc(Cl)cc2)n1 | 0 | ? | 0 | 0 | ? | 0
CC(C)N=C1NN=C(c2cccs2)CS1 | 0.794µM | 23.9µM | ? | 11.2µM | ? | 3.16µM
CN1CCN(C(=O)c2ccc3c(c2)NC(=O)/C(=C/c2ccccc2)S3)CC1 | 0 | 0 | 0[9.26 µM] | - | 0 | 0
CC1CCN(c2c(NCC3CCC(C(=O)NCc4ccccc4)CC3)c(=O)c2=O)CC1 (configuration not stated) | 0 | 0 | 0 | 0 | 0 | 0
Cc1ccc(OCC(=O)NCc2ccccn2)c(Br)c1 | ? | 16.9µM | ? | 0 | ? | ?
Cc1cc2oc(C(=O)Nc3c(C)n(C)n(-c4ccccc4)c3=O)cc(=O)c2cc1C | - | 0 | - | 0 | - | -
COc1cc(-c2ccccc2)nc2ccccc12 | 0 | 0 | 0 | 0 | 0 | 0
COc1ccc(C(=O)Nc2ccccc2C(=O)Nc2ccc(C(=O)O)cc2)cc1 | ? | 0.76µM | ? | - | ? | ?
O=C(NCCc1nc2ccccc2[nH]1)c1cccc(Br)c1 | 0 | 0 | 0 | 0 | 0 | 0
COc1ccccc1Nc1nc(-c2cccnc2)cs1 | ? | 13.5µM | 0 | - | ? | ?
COc1ccc(NC(=O)C(=S)NC2CCCCC2)cc1 | 2.8µM | 5.4µM | 8.2µM | 13µM | ? | 1.6µM
O=C(NNC(=S)Nc1ccccc1Cl)c1ccccc1 | 1.6µM | 13µM | ? | - | ? | 2.5µM
COc1ccc(-c2noc(CCC(=O)Nc3cccnc3)n2)cc1 | 0 | ? | 0 | - | 0 | 0
Cn1c(-c2cccs2)nc2ccccc21 | 2.5µM | ? | 0 | 13µM | ? | 4µM
COCCCNC(=O)c1[nH]c2ccccc2c1Sc1ccc(C)cc1 | - | 0 | - | - | - | -
c1ccc(-n2ncc3c(N4CCC5(CC4)OCCO5)ncnc32)cc1 | ? | 13µM | 4.1µM | 13µM | ? | 2.5µM
O=C(Nc1cccc(O)c1)c1c(O)c2ccccc2[nH]c1=O | ? | 3.79µM | ? | - | ? | ?
C(=N/N1CCN(c2ccccc2)CC1)/c1ccncc1 | 0 | 0 | 0 | - | 0 | 0
Cc1ccc(NC(=O)Cn2ncc(Cl)c(Cl)c2=O)cc1S(=O)(=O)N1CCCCC1 | 0 | 0 | 0 | - | 15µM | 0
